Drawing on ChEMBL document CHEMBL1961873, “Compounds: GSK PKIS; Assays: Nanosyn kinase panel” (2012), this text covers inhibition for 15 molecules.

The structures appear in SMILES notation.
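Further: enzyme tested as the CDK4–cyclin D complex, with the value reported as mean percent inhibition.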

In the test the target is Cyclin-dependent kinase 4 (Homo sapiens) (UniProt P11802). To be noted: at 1 µM.
Chain of Cyclin-dependent kinase 4 (Homo sapiens) (P11802 whole entry): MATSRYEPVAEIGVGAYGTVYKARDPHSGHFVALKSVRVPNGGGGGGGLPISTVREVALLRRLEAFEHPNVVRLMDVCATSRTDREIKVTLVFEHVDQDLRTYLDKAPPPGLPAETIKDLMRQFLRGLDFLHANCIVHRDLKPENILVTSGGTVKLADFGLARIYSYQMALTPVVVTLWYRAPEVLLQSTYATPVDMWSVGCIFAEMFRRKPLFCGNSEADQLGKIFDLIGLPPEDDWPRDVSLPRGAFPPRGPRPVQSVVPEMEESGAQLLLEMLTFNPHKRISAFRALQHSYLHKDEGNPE
`Nc1ccc(C#Cc2cncnc2Nc2ccc(OCc3cccc(F)c3)c(Cl)c2)cc1` gave an inhibition of 3.75%.

With `ON=C1CCc2cc(-c3nc(C4CCNCC4)[nH]c3-c3ccncc3)ccc21`, the inhibition was found to be 2.19%.

In the case of `CS(=O)(=O)CCNCc1nc(-c2ccc3ncnc(Nc4ccc(OCc5cccc(C(F)(F)F)c5)cc4)c3c2)cs1`, the inhibition came out at 3.83%.

`Cc1ccc2c(-c3ccnc(Nc4ccc5c(c4)OCCO5)n3)c(-c3ccc(C(F)(F)F)cc3)nn2n1`: the inhibition is 1.74%.

In turn, `CN(C)C(=O)O[C@H]1CN[C@H](C#Cc2cc3ncnc(Nc4ccc(OCc5cccc(F)c5)c(Cl)c4)c3s2)C1` came in with an inhibition of 1.04%.

`COc1cc(/C=N/Nc2ncnc3c2cnn3C(C)C)ccc1O` showed an inhibition of 18.7%.

In turn, `Cc1cc(Cl)cc2c1NC(=O)C2=NNc1ccc(S(N)(=O)=O)cc1` displayed an inhibition of 3.56%.

`Nc1nccc(-c2c(-c3ccc(F)cc3)nn3cc(C(F)(F)F)ccc23)n1` came in with an inhibition of 1.03%.

Regarding `COC(=O)c1cncc(/C=C/c2c(C)cc(O)cc2C)c1`, the inhibition is 3.9%.

`Cc1nc(-c2ccccc2)n2nc(NCCCN3CCOCC3)ncc12`: the inhibition was 15.2%.

The molecule `Cc1ccc2c(c1)/C(=N/Nc1ccc(S(N)(=O)=O)cc1)C(=O)N2` gave an inhibition of 16.9%.

In turn, `CCCN1CCCC(c2ccc(Nc3nc(Nc4cc(F)ccc4C(N)=O)c4cc[nH]c4n3)c(OC)c2)C1` (stereo not given) registered an inhibition of 12.1%.

`CN(c1ccc(NC(=O)Nc2ccc(OC(F)(F)F)cc2)cc1)c1ccnc(Nc2cccc(S(N)(=O)=O)c2)n1`: the inhibition is 6.76%.

Take `O=C1Nc2ccccc2/C1=C/Nc1ccc2[nH]c(=O)[nH]c2c1`: the inhibition came to 11.3%.

`FC(F)(F)c1ccc(-c2nn3ncccc3c2-c2ccnc(Nc3ccc4c(c3)OCCO4)n2)cc1` had an inhibition of 5.52%.

For orientation: inhibition means how much of the control response was suppressed. A higher inhibition goes with a response far below the control.
